Reference: PubChem BioAssay (NCATS)
Calls of active or inactive are those of the source. Entries that show only a call come without a potency. The call rests on the fitted dose curve; in most records, active means well fitted inhibition curve with a large enough effect; inconclusive means small, poorly fitted or top-dose-only effect; inactive means flat fitted curve, though single readings scatter.

target: ATP-dependent DNA helicase Q1 (Homo sapiens) (UniProt P46063); test: qHTS Validation Assay for Inhibitors of RecQ-Like Dna Helicase 1 (RECQ1) (AID 2353); conditions: recombinant RECQ1 helicase DNA unwinding assay; series mostly up to 25.6 µM
Sequence (P46063 whole entry, looked up): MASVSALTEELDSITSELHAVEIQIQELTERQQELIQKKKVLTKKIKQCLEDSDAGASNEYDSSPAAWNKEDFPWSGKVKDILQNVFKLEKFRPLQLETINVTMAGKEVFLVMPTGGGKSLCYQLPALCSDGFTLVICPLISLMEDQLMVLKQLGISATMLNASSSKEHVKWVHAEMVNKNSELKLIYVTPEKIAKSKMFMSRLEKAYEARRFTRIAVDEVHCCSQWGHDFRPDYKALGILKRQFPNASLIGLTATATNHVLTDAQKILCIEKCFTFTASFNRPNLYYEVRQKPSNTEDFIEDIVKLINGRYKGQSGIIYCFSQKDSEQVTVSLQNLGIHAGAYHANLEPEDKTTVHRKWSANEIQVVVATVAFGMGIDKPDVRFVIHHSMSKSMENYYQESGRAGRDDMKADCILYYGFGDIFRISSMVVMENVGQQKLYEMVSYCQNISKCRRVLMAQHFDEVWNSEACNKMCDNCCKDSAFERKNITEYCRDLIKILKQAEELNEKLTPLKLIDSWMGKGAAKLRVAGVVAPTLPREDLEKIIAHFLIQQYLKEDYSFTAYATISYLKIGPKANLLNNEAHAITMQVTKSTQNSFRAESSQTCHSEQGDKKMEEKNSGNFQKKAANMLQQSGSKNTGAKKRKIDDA
Summary of the method: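 50 nM RECQ1T1 preincubated 15 min with compound in Tris pH 8.0 buffer with MgCl2, DTT, Tween-20 and 2.5 ug/ml poly(dI-dC); started with 200 nM TAMRA/BHQ-2 forked duplex and 2 mM ATP. Unwinding read as fluorescence (525/598 nm), two reads 2 h apart.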
Potency means the concentration at half of the fitted maximal effect.

SMILES | Potency
N[C@@H](Cc1c[nH]c2ccc(O)cc12)C(=O)O | inactive
CCOC(=O)Nc1ccc(NCc2ccc(F)cc2)nc1N | inactive
COc1cc2nc(N3CCN(C(=O)c4ccco4)CC3)nc(N)c2cc1OC | inactive
CN1CCC(=C2c3ccccc3C=Cc3ccccc32)CC1 | inactive
Nc1c2c(nc3ccccc13)CCCC2 | inactive
Fc1ccc([C@@H]2CCNC[C@H]2COc2ccc3c(c2)OCO3)cc1 | inactive
O=C1c2c(O)ccc(O)c2C(=O)c2c(NCCNCCO)ccc(NCCNCCO)c21 | 3.16 µM (active)
CCC1(C)CC(=O)NC1=O (stereo unspecified) | inactive
CC(C)NCC(O)COc1ccc(CCOCC2CC2)cc1 (stereo unspecified) | inactive
CN(C)c1nc(N(C)C)nc(N(C)C)n1 | inactive
NCCS(=O)(=O)O | inactive
CN(C)CCC=C1c2ccccc2C=Cc2ccccc21 | inactive
Cn1c(=O)c2c(ncn2C)n(C)c1=O | inactive
CCC1(c2ccccc2)C(=O)NCNC1=O | inactive
COc1ccc2[nH]cc(CCNC(C)=O)c2c1 | inactive
CCCNCC(O)COc1ccccc1C(=O)CCc1ccccc1 (stereo unspecified) | inactive

SMILES | Potency
CN1CCC(=C2c3ccccc3CC(=O)c3sccc32)CC1 | inactive
O=C(c1ccc(F)cc1)C1CCN(CCn2c(=O)[nH]c3ccccc3c2=O)CC1 | inactive
CN1CCN(CCCN2c3ccccc3Sc3ccc(Cl)cc32)CC1 | inactive
CC[N+](CC)(CC)CCOc1cccc(OCC[N+](CC)(CC)CC)c1OCC[N+](CC)(CC)CC | inactive
O=C1N(c2ccccc2)c2ccccc2C1(Cc1ccncc1)Cc1ccncc1 | inactive
NC(=O)OCC(COC(N)=O)c1ccccc1 | inactive
Nc1nc2c(ncn2COC(CO)CO)c(=O)[nH]1 | inactive
CC(CCc1ccc(O)cc1)NCCc1ccc(O)c(O)c1 (stereo unspecified) | inactive
COc1ccccc1N1CCN(CC(O)COc2cccc3ccccc23)CC1 (stereo unspecified) | inactive
Cn1c(=O)c2[nH]cnc2n(C)c1=O | inactive
NCCc1cnc[nH]1 | inactive
COc1cc2nc(N3CCN(C(=O)C4COc5ccccc5O4)CC3)nc(N)c2cc1OC (stereo unspecified) | inactive
CN(C)CCOC(c1ccccc1)c1ccccc1 | inactive
NC12CC3CC(CC(C3)C1)C2 | inactive
Cn1cnc2c1c(=O)[nH]c(=O)n2C | inactive
